The whole screen tested about 360,000 compounds, of which about 3,700 (1%) were called active. This is one part of a sample in which actives are shown more often than they occur. Values without a mark were called inactive. Cut-off read from the data, not from the text of the source: active = activation above about 30%; inactive = the rest.
What follows are compounds tested against D(1A) dopamine receptor (Homo sapiens) (UniProt P21728) (assay: Allosteric Agonists of the Human D1 Dopamine Receptor: qHTS). Details: HEK293 T-REx D1 cells, calcium flux, agonist mode; at 2 µM; stronger effect = higher value.
Chain of D(1A) dopamine receptor (Homo sapiens) (P21728 whole entry, looked up): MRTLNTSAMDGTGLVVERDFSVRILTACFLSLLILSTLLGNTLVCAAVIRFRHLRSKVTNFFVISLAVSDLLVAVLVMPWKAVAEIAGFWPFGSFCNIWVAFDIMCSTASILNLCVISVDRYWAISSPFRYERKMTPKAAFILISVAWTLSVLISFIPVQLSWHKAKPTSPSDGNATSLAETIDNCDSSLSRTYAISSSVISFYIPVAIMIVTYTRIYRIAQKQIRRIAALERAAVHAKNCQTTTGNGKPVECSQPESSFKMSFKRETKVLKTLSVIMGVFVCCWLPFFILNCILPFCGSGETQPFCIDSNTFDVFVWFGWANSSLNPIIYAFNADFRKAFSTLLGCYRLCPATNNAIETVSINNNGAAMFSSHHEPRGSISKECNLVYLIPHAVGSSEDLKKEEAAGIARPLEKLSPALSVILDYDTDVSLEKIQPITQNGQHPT
Excerpt: NIH Chemical Genomics Center [NCGC] NIH Molecular Libraries Probe Centers Network [MLPCN] MLPCN Grant: NS064831-01 Assay Submitter (PI): David Sibley Dopamine receptors (DARs) are involved in the etiology and/or therapy of a number of neuropsychiatric and endocrine disorders. For instance, all receptor-based antiparkinsonian drugs work via stimulating the D1 DAR subtype whereas all FDA-approved antipsychotic agents are antagonists of this receptor. […] There are three different types of allosteric modulators that we are seeking, two of which will stimulate or augment receptor signaling, allosteric agonists and potentiators, while the third, allosteric antagonists, will attenuate receptor signaling. The present primary screening assay measures compound agonism by tracking calcium flux in a […], inducible Hek293 Trex D1 cell line.
Freshly passaged cells are plated in 1536 well black, clear bottom plates at a density of 4000 cells/well in 3 ul of complete media containing 1x tetracycline inducer. After an overnight incubation at […] in 5% CO2, cells are loaded with 2 ul of the no wash Calcium Assay Kit (ABD Bioquest) and incubated at room temperature for 30 to 90 minutes. Agonist read: A 10 cycle (1 second/cycle) baseline measurement is taken and then the FDSS online 1536 pintool delivers 23 nl of compound library (as well as dopamine controls) to the plate. The plate is measured for kinetically at 1 cycle/sec for 180 seconds and is considered to be the agonist portion of the assay (eg, compounds which activate a positive calcium response during this portion are flagged as potential agonists). Following the 180 second read, 1 ul of either an EC20 (positive modulation assay) or EC80 (negative modulation assay) is delivered by an onboard pipette head. Measurements are taken kinetically for an additional 180 seconds.
Note: 0% is about no effect.

With `O=C(NCc1cc(C(F)(F)F)cc(C(F)(F)F)c1)C1CC(c2cccc(F)c2)=NO1` (stereo not given) the activation was 44.2% (active).
`Cc1cccc(-c2nc(CS(=O)CC(=O)NC(C)CCc3ccccc3)c(C)o2)c1` (stereo not given) was tested, and the activation was 33.5% (active).
`Cc1cc2nc3c(=O)n(Cc4ccccc4)c(=O)[nH]c3nc2cc1N` was tested, and the activation was 368% (active).
In the case of `Cc1ccc2nc(/C(C#N)=C/c3ccc(-c4ccc(C(=O)OC(C)C)cc4)o3)[nH]c2c1`, the activation is reported as 165% (active).
`O=C(O)C(c1ccccc1)N1C(=O)/C(=C\c2ccc(-c3cccc(Cl)c3)o2)SC1=S` (stereo not given) was tested, and the activation was 33.5% (active).
With `CCCN(CCC)c1nc2c(C)cccn2c(=O)c1/C=C1/SC(=S)N(Cc2ccco2)C1=O` the activation was 48.8% (active).
With `O=C(/C=C(O)/C=C/c1ccc(O)cc1)/C=C/c1ccc(O)cc1` the activation was 432% (active).
With `CCc1c(C)sc(NC(=O)c2ccc(Br)o2)c1C(=O)OC` the activation was 32.9% (active).
With `COc1ccccc1Nc1cc(C(=O)NCCCN(C)C2CCCCC2)c2ccccc2n1` the activation was 183% (active).

Compared with `COc1ccc(C2=NOC(C(=O)NCc3ccco3)C2)cc1OC` (stereo not given), `COc1ccc(CNC(=O)C2CC(c3ccc(C(F)(F)F)cc3)=NO2)cc1` (stereo not given) is higher in activation: 1.23% for the first, 16.3% for the second.

First: Cc1ccc(N(CC(=O)NCc2ccc(Cl)cc2)S(=O)(=O)N(C)C)cc1
Second: COc1ccc(CNC(=O)CS(=O)Cc2nc(-c3cccc(C)c3)oc2C)cc1 (stereo not given)
The activation of the first is lower: -0.642% for the first, 3.98% for the second.

Compared with `Cn1c(=O)c(C(=O)O)nn(-c2ccccc2)c1=O`, `O=C(NC1CC(=O)N(c2ccccc2)C1)c1ccco1` (stereo not given) is higher in activation: 1.73% for the first, 2.23% for the second.

First: COc1cccc(NC(=O)CSC2=Nc3ccccc3C3=NC(CC(=O)NC4CCCCC4)C(=O)N23)c1 (stereo not given)
Second: COc1cccc(N=C2SC(C(=O)Nc3cccc(Cl)c3)CC(=O)N2C)c1 (stereo not given)
The activation of the first is lower: 0.2% for the first, 25.2% for the second.

First: CCCN(CCC)C(=O)C1CCCN(c2ncnc3c2nc2n3CCCCC2)C1 (stereo not given)
Second: CCN(CC)c1ccc(NC(=O)Cn2nc3c(cc2=O)CCCC3)c(C)c1
The activation of the first is lower: -0.793% for the first, -0.284% for the second.

Going from `COc1ccc(NC(=O)N2CCCn3nc(C)cc32)cc1OC` to `COc1ccc(-c2nc3scc(CCNS(=O)(=O)c4cc(F)ccc4OC)n3n2)cc1OC`, the activation falls from -0.666% to -4.62%.

Compared with `Cc1ccc(-c2nc(CS(=O)CC(=O)NC3CCCC3)c(C)o2)cc1` (stereo not given), `CCOC(=O)c1ccc(-c2ccc(/C=C(\C#N)C(=O)Nc3ccc(C)cc3)o2)cc1` is higher in activation: -0.511% for the first, 6.86% for the second.

Going from `Cc1ccc(-c2nnc(Nc3cccc(Br)c3)c3ccccc23)cc1S(=O)(=O)NCC1CCCO1` (stereo not given) to `COc1ccc(Nc2cc(C(=O)NCCCN(C)c3ccccc3)c3ccccc3n2)c(OC)c1`, the activation falls from 3.26% to 1.01%.

First: Cc1nc2c(c(=O)n1Cc1ccco1)c1nc3ccccc3nc1n2Cc1ccccc1
Second: Cc1ccc2[nH]c(=O)c(-c3nc4c(C)cccn4c3NCc3ccco3)cc2c1
The activation of the first is lower: 0.836% for the first, 1.97% for the second.

Going from `Cc1cc(OCC(=O)N(C)c2c(N)n(Cc3ccccc3)c(=O)[nH]c2=O)c(C(C)C)cc1Cl` to `CCc1c(C)sc(NC(=O)C2c3ccccc3Oc3ccccc32)c1C(=O)OC(C)C`, the activation falls from -0.311% to -0.651%.

Going from `CCOCCCNC(=O)c1c(NC(=O)Cc2coc3ccc(C)cc23)sc2c1CCC2` to `CCc1c(C)sc(NC(=O)c2cccs2)c1C(N)=O`, the activation falls from 6.68% to 0.933%.

Going from `Cc1ccc2nc(/C(C#N)=C/c3ccccc3F)[nH]c2c1` to `Cc1c(Cl)cccc1NC(=O)C(=O)NCCc1csc2nc(-c3ccccc3F)nn12`, the activation rises from -1.08% to 8.86%.

Compared with `O=C(Nc1c(C(=O)N2CCN(c3ccc(F)cc3)CC2)oc2ccccc12)c1ccco1`, `O=C(CSc1oc(-c2ccco2)nc1S(=O)(=O)c1ccccc1)c1ccc(Cl)cc1` is higher in activation: 3.39% for the first, 5.58% for the second.

Compared with `COC(=O)c1cc(S(=O)(=O)N2CCN(c3cc(Cl)ccc3C)CC2)c[nH]1`, `COC(=O)CN1C(=O)CSc2ccc(S(=O)(=O)Nc3cc(C)ccc3C)cc21` is lower in activation: 6.55% for the first, -2.48% for the second.

First: O=C(NC(=S)Nc1cc(C(F)(F)F)ccc1N1CCOCC1)c1ccc(-c2cccc(Cl)c2)o1
Second: CCN(CC)c1ccc(NC(=O)CN2C(=O)c3cccnc3Oc3ccc(Cl)cc32)c(C)c1
The activation of the first is higher: 4.39% for the first, 1.12% for the second.

Compared with `CN=C1S/C(=C\c2ccc(Sc3ccc(Cl)cc3)o2)C(=O)N1C`, `CC(C)(C)C(=O)/C(C#N)=C/c1ccc(O)cc1` is higher in activation: -0.0809% for the first, 6.88% for the second.

First: COc1cc(OC)cc(C(=O)Nc2cc3nn(-c4ccccc4)nc3cc2Cl)c1
Second: COc1cccc(C(=O)NNC(=O)/C=C/c2ccccc2)c1
The activation of the first is lower: 0.0669% for the first, 1.13% for the second.

Going from `CCCCN(CCCNC(=O)c1cc(Nc2ccccc2OC)nc2ccccc12)c1ccccc1` to `COc1ccccc1Nc1c2c(nc3ccc(NC(=O)/C=C/c4cc(OC)c(OC)c(OC)c4)cc13)CCCC2`, the activation falls from 0.606% to -0.5%.

Source: PubChem BioAssay AID504660 (National Center for Advancing Translational Sciences (NCATS), 2011)
